# Laboratory results published in PubChem BioAssay.
# Values joined by “and” are separate entries in the source; they are usually repeats but may differ in a detail not shown here. Equal entries are not always repeated. Records with an inconclusive call do not appear. Active and inactive are the calls of the source. Unless noted, the limit is not given here; nearly all actives have AC50 up to about 26 µM.
# Columns and labels:
# [1] = viability loss in pontine glioma line – cell-based, SU-DIPG-XXV, MIPE5.0, CellTiter-Glo, qHTS, dose response (AID 1347065); settings: CellTiter-Glo ATP luminescence;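 also: cells exposed to compound for 48 hours before ATP readout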
# [2] = SU-DIPG-VI glioma cell viability, MIPE4.0 library, CellTiter-Glo luminescence, qHTS (AID 1347066; cut-off not given, nearly all actives have AC50 up to about 30 µM;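 also: cells exposed to compound for 48 hours before readout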); settings: CellTiter-Glo ATP luminescence
# [3] = JHH-DIPG-1 glioma cell viability, MIPE5.0 library, CellTiter-Glo luminescence, qHTS (AID 1347067); settings: JHH-DIPG-1 glioma viability, CellTiter-Glo ATP luminescence;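 also: cells exposed to compound for 48 hours before readout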
# [4] = SU-DIPG-XXV glioma cell viability, MIPE5.0 library, qHTS (AID 1347068; cut-off not given, nearly all actives have IC50 up to about 30 µM;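 as to IC50: cells exposed to compound for 48 hours before viability readout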)
# [5] = sensitizers of A549 cells to miR-34 induction, primary screen, imaging, A549 dox-inducible miR-34, nuclei and caspase counts (AID 1347080;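 active = compounds whose cell count with miR-34 switched on is under 0.7 times the count with it off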); settings: A549 miR-34 inducible, Hoechst nuclei count, 48 h
# [6] = phospholipid biosynthesis inhibitors in animal cells, primary screen, cell-based, LOPAC library, screen 4 (AID 1347384; call rule not given here); settings: phospholipid biosynthesis inhibition screen, at 10 µM
# [7] = biological target: NAD(+) hydrolase SARM1 (Homo sapiens) (UniProt Q6SZW1); test: SARM1 TIR NADase inhibitors, cell lysate, NAD-Glo luminescence (AID 1508614;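 active = compound whose remaining NAD level is above about 45 nM, limit read from the data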;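 also: higher remaining NAD means stronger inhibition of SARM1 NADase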); settings: SAM-TIR HEK293T lysate NADase, at 1 µM, stronger effect = higher value
# [8] = biological target: Mitogen-activated protein kinase 7 (Homo sapiens) (UniProt Q13164); test: ERK5 transactivation activators in reporter cells, primary screen, cell-based, HTS (AID 1508626;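 active = luciferase signal above three times the same-plate solvent-only control wells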;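 also: luciferase driven by Gal4-ERK5 fusion binding five Gal4 sites before minimal TATA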); settings: HeLa Gal4-ERK5 transactivation, 18 h, at 5 µM, stronger effect = higher value
# [9] = viability rescue of complex I mutant cybrids, primary screen, cell-based, galactose medium, ATP luminescence (AID 1645843;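 active = z-score of at least 1.8 in each of two replicates, scored against plate mean and spread of sample wells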;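 also: positive z means more ATP and so rescue of galactose-driven cybrid death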); settings: complex I mutant cybrid cells, 72 h, stronger effect = higher value
# [10] = survival rescue of mitochondrial mutant cells in low glucose, primary screen, MELAS cybrids, Rieske KO mouse fibroblasts, CellTiter-Glo (AID 1508586;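 active = mean z-score across replicates of 1.96 or higher in either the MELAS or the Rieske mutant cell line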;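 also: z relative to plate mean and SD of compound and empty wells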)
# [11] = modifiers of HSF1 nuclear foci, imaging, Selleck Cancer Library (AID 1347162; in the data active = plate-normalised HSF1 focus index below about 0.46); settings: human cells, at 10 µM; SSMD: measured here: HSF1 foci SSMD mean; cell count: measured here: cell number; plate-normalised HSF1 focus index: stronger effect = lower value
# [12] = stronger effect = lower value, cell number ratio, induced over uninduced
# [13] = measured here: relative caspase fold change +Dox/-Dox
# [14] = measured here: total cells with miR-34 induction, stronger effect = lower value
# [15] = measured here: total cells without miR-34 induction
# [16] = MELAS cybrid survival, CellTiter-Glo 48 h, stronger effect = higher value
# [17] = Rieske KO mouse fibroblast survival, CellTiter-Glo 72 h
# NAD(+) hydrolase SARM1 (Homo sapiens), sequence (Q6SZW1 whole entry, looked up, the tested form may be a part): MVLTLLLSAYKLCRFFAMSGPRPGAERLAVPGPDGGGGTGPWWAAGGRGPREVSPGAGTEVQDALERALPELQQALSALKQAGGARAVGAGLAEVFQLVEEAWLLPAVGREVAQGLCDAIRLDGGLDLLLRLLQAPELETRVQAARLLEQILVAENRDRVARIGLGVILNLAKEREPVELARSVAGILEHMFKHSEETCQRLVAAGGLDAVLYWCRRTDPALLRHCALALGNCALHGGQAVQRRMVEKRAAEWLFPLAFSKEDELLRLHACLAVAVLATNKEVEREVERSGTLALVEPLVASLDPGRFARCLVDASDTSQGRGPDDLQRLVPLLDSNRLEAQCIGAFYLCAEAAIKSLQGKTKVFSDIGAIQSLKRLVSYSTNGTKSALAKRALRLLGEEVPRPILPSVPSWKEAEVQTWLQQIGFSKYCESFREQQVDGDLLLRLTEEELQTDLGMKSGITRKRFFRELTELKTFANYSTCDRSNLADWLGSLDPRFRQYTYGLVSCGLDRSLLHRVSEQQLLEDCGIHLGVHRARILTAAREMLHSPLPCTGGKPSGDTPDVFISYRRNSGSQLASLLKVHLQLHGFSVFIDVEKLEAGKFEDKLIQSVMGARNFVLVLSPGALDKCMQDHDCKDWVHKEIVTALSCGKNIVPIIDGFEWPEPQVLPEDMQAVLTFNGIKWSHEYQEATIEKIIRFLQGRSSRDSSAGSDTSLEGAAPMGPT
# Mitogen-activated protein kinase 7 (Homo sapiens), sequence (Q13164 whole entry, looked up, the tested form may be a part): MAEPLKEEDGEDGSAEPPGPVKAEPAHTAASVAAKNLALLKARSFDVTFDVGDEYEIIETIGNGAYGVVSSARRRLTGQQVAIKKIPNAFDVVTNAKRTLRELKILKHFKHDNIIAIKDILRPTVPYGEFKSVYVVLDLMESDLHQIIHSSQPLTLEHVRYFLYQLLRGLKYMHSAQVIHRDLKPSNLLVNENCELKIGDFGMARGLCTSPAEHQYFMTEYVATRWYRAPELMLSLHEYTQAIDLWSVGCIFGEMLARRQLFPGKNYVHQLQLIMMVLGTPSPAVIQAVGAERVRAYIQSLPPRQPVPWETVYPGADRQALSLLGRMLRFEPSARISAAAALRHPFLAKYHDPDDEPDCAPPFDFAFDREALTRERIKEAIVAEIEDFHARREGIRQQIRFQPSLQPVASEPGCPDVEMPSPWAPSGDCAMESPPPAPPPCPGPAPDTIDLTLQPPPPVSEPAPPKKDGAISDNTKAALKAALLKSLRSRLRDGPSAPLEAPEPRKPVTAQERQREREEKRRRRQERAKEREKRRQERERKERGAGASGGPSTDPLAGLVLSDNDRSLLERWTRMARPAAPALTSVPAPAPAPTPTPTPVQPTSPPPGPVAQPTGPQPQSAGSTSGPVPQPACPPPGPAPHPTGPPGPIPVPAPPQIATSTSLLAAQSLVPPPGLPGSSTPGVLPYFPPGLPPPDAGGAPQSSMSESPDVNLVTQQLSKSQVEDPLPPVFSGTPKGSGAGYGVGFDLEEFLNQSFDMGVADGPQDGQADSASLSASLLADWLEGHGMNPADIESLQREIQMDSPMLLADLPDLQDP
compound,measurement,setting,value
NCCS(=O)(=O)O,outcome,[1],inactive
same,outcome,[2],inactive
same,outcome,[3],inactive
same,outcome,[4],inactive
same,fold change,[5]; [12],0.992 (inactive) and 0.904 (inactive)
same,fold change,[5]; [13],1.43 and 3.02
same,cell count,[5]; [14],10100 and 12500
same,cell count,[5]; [15],10200 and 13800
same,outcome,[6],inactive
same,remaining NAD,[7],10 nM (inactive)
same,luciferase signal,[8],80 AU (inactive)
same,z-score,[9],0.675 (inactive)
CN(C)CC/C=C1/c2ccccc2COc2ccc(CC(=O)O)cc21,outcome,[1],inactive
same,outcome,[2],inactive
same,outcome,[3],inactive
same,outcome,[4],inactive
same,fold change,[5]; [12],0.88 (inactive)
same,fold change,[5]; [13],0.692
same,cell count,[5]; [14],9640
same,cell count,[5]; [15],10900
same,z-score,[10]; [16],0.699 (inactive) and 0.823 (inactive)
same,z-score,[10]; [17],-0.41 and 0.615
same,z-score,[9],0.505 (inactive)
CC(=O)[C@]1(O)Cc2c(O)c3c(c(O)c2[C@@H](O[C@H]2C[C@H](N)[C@H](O)[C@H](C)O2)C1)C(=O)c1ccccc1C3=O,AC50,[1],5.25 µM (active)
same,AC50,[2],13.2 µM (active)
same,AC50,[3],4.68 µM (active)
same,IC50,[4],23.5 µM (active)
same,fold change,[5]; [12],1.18 (inactive) and 1.09 (inactive)
same,fold change,[5]; [13],0.974 and 1.09
same,cell count,[5]; [14],743 and 2700
same,cell count,[5]; [15],630 and 2460
same,SSMD,[11],-18.6
same,cell count,[11],5180
same,plate-normalised HSF1 focus index,[11],0.0445 (active)
same,outcome,[6],inactive
same,z-score,[10]; [16],2.62 (active)
same,z-score,[10]; [17],-0.996
same,z-score,[9],-1.04 (inactive) and -2.14 (inactive)
COCCCOc1cc(C[C@@H](C[C@H](N)[C@@H](O)C[C@H](C(=O)NCC(C)(C)C(N)=O)C(C)C)C(C)C)ccc1OC,outcome,[1],inactive
same,outcome,[2],inactive
same,outcome,[3],inactive
same,outcome,[4],inactive
same,fold change,[5]; [12],0.948 (inactive)
same,fold change,[5]; [13],0.866
same,cell count,[5]; [14],8860
same,cell count,[5]; [15],9350
same,remaining NAD,[7],10 nM (inactive)
same,luciferase signal,[8],68 AU (inactive)
O=C(O)CCNC(=O)c1ccc(N=Nc2ccc(O)c(C(=O)O)c2)cc1,outcome,[1],inactive
same,outcome,[2],inactive
same,outcome,[3],inactive
same,outcome,[4],inactive
same,fold change,[5]; [12],0.971 (inactive) and 0.94 (inactive) and 0.899 (inactive)
same,fold change,[5]; [13],0.807 and 0.806 and 1.14
same,cell count,[5]; [14],9210 and 7860 and 9290
same,cell count,[5]; [15],9490 and 8360 and 10300
same,z-score,[10]; [16],-1.26 (inactive)
same,z-score,[10]; [17],-1.16
same,remaining NAD,[7],10 nM (inactive)
same,z-score,[9],1.23 (inactive)
